The whole screen tested about 100,000 compounds, of which about 4,200 (4.2%) were called active. For the sample, actives were picked, then their nearest neighbours and some compounds at random. Values without a mark were called inactive.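 The calls were made as follows: active = single-dose well whose peak fluorescence ratio is a statistical outlier from its plate by either plate-standardised score or position-corrected B-score; inactive = the rest.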

Data on 89 compounds can be found in PubChem BioAssay AID449739 (Vanderbilt High Throughput Screening Facility, 2010).

Sequence of Voltage-dependent T-type calcium channel subunit alpha-1H (Homo sapiens) (O95180 whole entry, looked up): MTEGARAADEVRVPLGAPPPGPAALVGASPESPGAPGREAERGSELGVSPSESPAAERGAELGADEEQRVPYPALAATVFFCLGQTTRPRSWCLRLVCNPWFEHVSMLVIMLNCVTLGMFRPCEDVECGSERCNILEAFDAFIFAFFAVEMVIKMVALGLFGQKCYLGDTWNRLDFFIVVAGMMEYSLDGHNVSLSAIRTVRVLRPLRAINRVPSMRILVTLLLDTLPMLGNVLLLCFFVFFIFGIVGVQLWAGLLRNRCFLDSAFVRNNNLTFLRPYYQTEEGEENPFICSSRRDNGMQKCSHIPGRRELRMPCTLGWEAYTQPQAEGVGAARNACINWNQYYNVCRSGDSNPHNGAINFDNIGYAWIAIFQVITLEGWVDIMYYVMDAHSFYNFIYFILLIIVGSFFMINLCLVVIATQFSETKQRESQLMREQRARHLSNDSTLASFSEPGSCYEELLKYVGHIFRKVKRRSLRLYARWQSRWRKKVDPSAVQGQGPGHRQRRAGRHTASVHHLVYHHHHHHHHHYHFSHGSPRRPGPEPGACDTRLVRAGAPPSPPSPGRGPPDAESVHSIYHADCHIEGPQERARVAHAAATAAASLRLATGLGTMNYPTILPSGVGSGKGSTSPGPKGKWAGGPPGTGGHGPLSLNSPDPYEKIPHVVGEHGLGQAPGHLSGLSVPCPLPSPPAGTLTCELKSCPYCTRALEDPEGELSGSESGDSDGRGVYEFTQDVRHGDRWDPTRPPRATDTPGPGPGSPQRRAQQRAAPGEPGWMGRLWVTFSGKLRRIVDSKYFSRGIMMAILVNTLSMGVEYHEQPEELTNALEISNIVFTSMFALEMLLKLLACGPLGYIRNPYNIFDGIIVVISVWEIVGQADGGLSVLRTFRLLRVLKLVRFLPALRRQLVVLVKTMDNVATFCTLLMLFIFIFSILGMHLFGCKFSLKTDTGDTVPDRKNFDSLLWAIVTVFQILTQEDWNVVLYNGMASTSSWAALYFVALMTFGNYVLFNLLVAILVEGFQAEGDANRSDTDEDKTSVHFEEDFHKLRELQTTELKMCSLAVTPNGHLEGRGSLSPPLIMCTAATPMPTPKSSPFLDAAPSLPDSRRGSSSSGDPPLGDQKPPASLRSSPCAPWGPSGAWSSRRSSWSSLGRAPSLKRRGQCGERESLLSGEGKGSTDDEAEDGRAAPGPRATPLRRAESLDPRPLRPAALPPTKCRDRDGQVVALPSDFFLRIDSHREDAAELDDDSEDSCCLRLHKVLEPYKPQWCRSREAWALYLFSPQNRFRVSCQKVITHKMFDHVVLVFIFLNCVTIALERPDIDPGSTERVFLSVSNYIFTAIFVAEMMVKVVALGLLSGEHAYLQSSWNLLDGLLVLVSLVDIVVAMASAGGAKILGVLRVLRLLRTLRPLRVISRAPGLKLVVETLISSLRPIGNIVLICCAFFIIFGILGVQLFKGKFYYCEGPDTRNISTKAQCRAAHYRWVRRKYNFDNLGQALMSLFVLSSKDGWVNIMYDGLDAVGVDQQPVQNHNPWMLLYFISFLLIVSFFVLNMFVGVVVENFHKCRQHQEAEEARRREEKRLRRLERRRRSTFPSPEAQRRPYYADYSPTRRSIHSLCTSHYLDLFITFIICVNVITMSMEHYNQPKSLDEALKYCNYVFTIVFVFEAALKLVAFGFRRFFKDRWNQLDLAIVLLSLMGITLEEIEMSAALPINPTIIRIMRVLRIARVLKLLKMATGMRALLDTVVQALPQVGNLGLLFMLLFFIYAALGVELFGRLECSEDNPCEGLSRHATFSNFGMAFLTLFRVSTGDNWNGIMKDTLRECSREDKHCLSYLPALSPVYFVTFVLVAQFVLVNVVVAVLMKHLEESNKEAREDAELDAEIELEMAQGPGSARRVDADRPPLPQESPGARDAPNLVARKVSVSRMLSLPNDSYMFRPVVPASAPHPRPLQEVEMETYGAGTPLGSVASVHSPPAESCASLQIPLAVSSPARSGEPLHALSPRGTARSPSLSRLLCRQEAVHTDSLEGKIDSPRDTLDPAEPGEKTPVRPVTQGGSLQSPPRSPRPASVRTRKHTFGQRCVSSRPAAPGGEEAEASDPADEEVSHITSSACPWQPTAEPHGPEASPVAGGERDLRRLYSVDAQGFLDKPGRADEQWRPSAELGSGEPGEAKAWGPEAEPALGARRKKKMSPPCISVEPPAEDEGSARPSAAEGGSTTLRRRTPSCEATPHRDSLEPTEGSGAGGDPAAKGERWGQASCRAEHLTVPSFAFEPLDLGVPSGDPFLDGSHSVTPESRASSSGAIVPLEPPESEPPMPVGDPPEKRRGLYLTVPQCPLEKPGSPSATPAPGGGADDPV

This test concerns the target Voltage-dependent T-type calcium channel subunit alpha-1H (Homo sapiens) (UniProt O95180). As to the kind of experiment: Cav3.2 calcium influx blockers – cell-based, Fluo-4 calcium fluorescence, FDSS, MLSMR library, primary screen (AID 449739). As to conditions: Cav3.2-expressing cells, at 10 µM, active compounds read low.
On to `CC[C@H](C)[C@@H](C(=O)N1CCNCC1)n1cc([C@@H](N)Cc2ccc(O)cc2)nn1`, for which the B-score was 0.0182.
`COC(C[C@@H](O)C[C@H](O)[C@H](C)OCc1ccccc1)OC`: the B-score was 1.07.
Consider `O=C(Nc1cccc(NC(=O)N2CCN(c3ccccc3)CC2)c1)N1CCN(c2ccccc2)CC1`, for which the B-score was -6.86 (active).
In the case of `O=c1cc(-c2ccccc2)[nH]c2cc(F)ccc12`, the B-score was -1.92.
`CCO[C@H]1OC(C(=O)N2CCN(Cc3ccccc3)CC2)=C[C@@H](c2cn(C(C)=O)c3ccccc23)[C@@H]1CCCO`: the B-score was -1.16.
The result for `Cc1n[nH]c(=S)n1/N=C/c1ccc(Br)o1` reads 0.825.
For `C=C1C2C[C@H](O)C(C)(C)[C@@]2(O)[C@H](O)C[C@]23C[C@@](C)(O)[C@H](CC[C@H]12)[C@H]3O` (some centres undefined) the value was 0.00132; for `C/C(=N\NS(=O)(=O)c1ccc(Br)cc1)c1cccs1`, -5.02 (active).
`C=C(C)Cn1c(C)cc(C)c(S(=O)(=O)c2ccccc2C)c1=O`: the B-score was -4.84 (active).
On to `CCOC(=O)c1ccc(N2C(=O)CC(N3CC(C)OC(C)C3)C2=O)cc1` (centres undefined), for which the B-score was 0.246.
With `COc1ccc(CCN(C)C(=O)C2CCCN(Cc3ccc(OC)c(OC)c3)C2)cc1OC` (centres undefined), the B-score is -0.0096.
For `Cc1onc(-c2ccccc2Cl)c1C(=O)OCC(=O)c1ccccc1` the value was -0.332.
For `Cc1cc(/C=C2/SC(=O)N(CC(=O)OC(C)C)C2=O)c(C)n1C` the value was 0.168; for `C[C@H](NC(=O)c1nc[nH]c1C(=O)N[C@@H](C)C(=O)OC(C)(C)C)C(=O)OC(C)(C)C`, 0.275; for `COc1cccc(N(C(=O)c2ccn[nH]2)C2(C(=O)Nc3c(C)cccc3C)CCCCC2)c1`, -4.96 (active).
The result for `C=C(C)Cn1c(SCC(=O)NCc2ccco2)nc2sc3c(c2c1=O)CCC3` reads -0.92; that for `Cc1cc(C)cc(OCc2nnc(SCC(=O)Nc3ccccc3)o2)c1`, 0.346.
`O=c1c2ccccc2c(-c2ccc(F)cc2)nn1-c1ccc(C(F)(F)F)cc1`: the B-score was 0.392.
For `CC1(c2nnc(-c3ccncc3)o2)CC(c2cccnc2)=NO1` (centres undefined) the value was 0.534.
For `Cc1cccc(N(C(=O)Cc2cccs2)C(C(=O)NC2CCCC2)c2ccsc2)c1` (centres undefined) the value was -1.16.
Regarding `COC(=O)c1sccc1N/N=C(\C)c1ccc(F)c(Cl)c1`, the B-score is -0.109.
Consider `CCCCn1c(CCCNC(=O)CC)nc2ccccc21`, for which the B-score is 1.14.
On to `Cc1cccc(NC(=O)CN2C(=O)CNC2=O)c1`, for which the B-score was -0.246.
As for `COC(=O)CN(c1nc(C)c(Cl)c(OC)n1)S(=O)(=O)c1ccc(C)cc1`, the B-score was -3.54 (active).
In the case of `Cc1cccc2cc(C#N)c(N3CCCC3)nc12`, the B-score was -0.395.
Regarding `Cc1ccc(-c2cc(=O)c3ccc(F)cc3[nH]2)cc1`, the B-score was -1.19.
In the case of `O=C(NNS(=O)(=O)c1ccc(Cl)cc1)C1CCN(Cc2ccccc2)CC1`, the B-score is 0.455.
Regarding `O=C(N/N=C/c1ccc(O)c(O)c1)C1c2ccccc2Oc2ccccc21`, the B-score was 1.05.
`CCOC(=O)c1ccc(NC(=O)c2c(N)n(C)c(=O)[nH]c2=O)cc1`: the B-score was -2.
With `COc1ccccc1CNC(=O)c1ccc(SC)cc1OC`, the B-score was -2.74.
For `CCN(CC)S(=O)(=O)c1ccc(N(C)Cc2ccc(C(F)(F)F)cc2)nc1`, the B-score is -5.7 (active).
`COc1ccc(OC)c(NC(=O)CCN2CCC(C)CC2)c1`: the B-score is -3.95 (active).
For `COc1ccccc1NC(=O)[C@H](COCc1ccccc1)NC(=O)OC(C)(C)C`, the B-score is -4.41 (active).
For `COC(C[C@@H](O)C[C@@H](O)[C@H](C)OCc1ccccc1)OC` the value was 0.484; for `CCCCOC(=O)Cn1c(=N)n(CCN(CC)CC)c2ccccc21`, 0.824; for `O=C(Cc1ccc(-n2c(=O)c3sccc3n(Cc3ccc(F)cc3)c2=O)cc1)NCc1ccco1`, -0.875.
In the case of `O=C(NCc1cc(C(F)(F)F)cc(C(F)(F)F)c1)C1CC(c2cccc(F)c2)=NO1` (centres undefined), the B-score was -0.916.
On to `O=C(CSc1nc2ccccc2o1)N1CCN(c2ccccc2)CC1`, for which the B-score was -0.102.
As for `O=C(NC1CC1)c1ccc2c(c1)NC(=O)c1ccccc1S2`, the B-score is -0.133.
For `Cc1ccccc1CSCCNC(=O)c1ccc(N(C)S(=O)(=O)c2ccccc2)cc1` the value was -5.82 (active); for `CCCCOc1ccc(C(=O)NCc2ccco2)cc1`, -0.276; for `CCCC(=O)Nc1cc(OCC)c(NC(=O)NC2CCCCC2)cc1OCC`, 0.0578.
For the compound `COc1cc(C(=O)N2CCN(C/C=C/c3ccccc3)CC2)cc(OC)c1C`, the B-score is -0.741.
Turning to `CC1(C)S[C@@H]2[C@H](N=CN3CCCCCC3)C(=O)N2[C@H]1C(=O)O`, the B-score was 0.247.
For the compound `O=C(NCCc1ccccc1)/C(=C\c1ccc([N+](=O)[O-])cc1)NC(=O)c1ccccc1`, the B-score is 0.653.
For `O=C(O)C1=C[C@H](c2cccs2)C[C@H](OCCCCO)O1` the value was 0.408; for `NC(=O)C1=C[C@@H](c2ccc3c(c2)OCO3)C[C@@H](OCCCCO)O1`, 0.476; for `Cc1ccc(N2C(=O)C(Cc3ccccc3)NC2=S)cc1` (centres undefined), 0.262.
With `COc1ccc(C(=O)CSc2nnc(COc3ccccc3)n2Cc2ccco2)cc1`, the B-score was -4.51 (active).
In the case of `C/C=C(/C)C(=O)O[C@@H]1c2cc3c(c4c2[C@@]2(CO4)C(=O)C(OC)=C(OC)C=C2C[C@@H](C)[C@H]1C)OCO3`, the B-score was -0.0512.
Turning to `CN1CCN(S(=O)(=O)c2ccc(N3CCN(S(=O)(=O)c4cccs4)CC3)nc2)CC1`, the B-score is 1.73.
With `Cc1cccc(S(=O)(=O)CC(=O)Nc2nc(-c3ccccc3)cs2)c1`, the B-score is -8.29 (active).
As for `CCOc1ccc2nc(NCCNS(=O)(=O)c3ccccc3)c(C#N)cc2c1`, the B-score was 0.364.
On to `CCOC(=O)c1sc(NC(=O)CSc2nc3c(c(=O)n2-c2ccccc2)SCC3)c(C(=O)OCC)c1C`, for which the B-score is -0.157.
In the case of `O=C(NCCc1ccc2c(c1)OCCO2)c1cc2ccccc2o1`, the B-score is -3.85 (active).
Regarding `O=C(NCc1ccccc1)C1=C[C@@H](c2ccccc2)C[C@@H](OCCCCO)O1`, the B-score was 0.00916.
`COc1ccc(C#Cc2c(-c3ccc(OC)cc3)oc3ccc(-c4ccc5c(c4)OCO5)cc23)cc1`: the B-score was -2.98.
`O=C(NCc1ccccc1)c1onc(CSc2ccncc2)c1C(=O)NCc1ccccc1`: the B-score is -0.591.
Take `CC1(OC(=O)CCc2ccccc2)C(=O)C=C2C=C(c3ccc(C#N)cc3)N(CCc3ccccn3)C=C2C1=O` (centres undefined): the B-score is 0.634.
The result for `O=C(NCCCN1CCOCC1)c1cc2c(s1)CCC2` reads 0.565.
With `CCOC(=O)/C=C/c1ccc(C(F)(F)F)cc1S(=O)(=O)NC(C)(C)C`, the B-score was 0.0548.
Consider `O=C(CNC(=O)Cc1ccccc1)NCC(=O)OCC(=O)c1ccccc1Cl`, for which the B-score is 0.107.
For `O=C(CSCc1ccccc1Cl)NNC(=O)c1ccccc1`, the B-score is -0.234.
As to `C#CCOCCOCCOCCNc1nc(N2CCN(C(=O)[C@H](Cc3ccc(O)cc3)n3cc(C(N)CC(C)C)nn3)CC2)nc(N2CCN(C(=O)[C@H](CCC(=O)O)n3cc(C(N)[C@H](C)CC)nn3)CC2)n1` (some centres undefined), the B-score was -0.0524.
For the compound `Cc1nnsc1S(=O)(=O)Cc1ccccc1Cl`, the B-score was 0.123.
Consider `CSc1ccc(S(=O)(=O)NCc2ccc(Cl)cc2)cc1`, for which the B-score was -1.35.
For the compound `O=C(Cc1c[nH]c2ccccc12)OCCOC(=O)Cc1c[nH]c2ccccc12`, the B-score was -6.55 (active).
For `CC(C)(C)OC(=O)NCCCC1=CC2=CC(=O)C(C)(OC(=O)c3ccco3)C(=O)C2=CO1` (centres undefined) the value was 0.291.
In the case of `C[C@@H](C(=O)N1CCNCC1)n1cc(CCC(=O)O)nn1`, the B-score is 0.81.
Turning to `Cc1nn(-c2ccccn2)c2c1C(c1ccncc1)C1=C(CC(C)(C)CC1=O)N2` (centres undefined), the B-score is 0.727.
With `COC(=O)c1cc(OC)ccc1-c1ccc(OC)cc1`, the B-score is 0.191.
On to `COC(=O)C1=C(C(=O)OC)[C@@H]2N(C)c3ccccc3[C@@]23C[C@@H](C(=O)OC)N(C(=O)c2ccco2)C3=N1`, for which the B-score was 0.92.
Turning to `CC(=O)NC(Cc1c[nH]c2ccccc12)C(=O)O` (centres undefined), the B-score was 1.52.
On to `COC(=O)/C(=C\Nc1ccccc1)NC(=O)c1ccc(Cl)cc1Cl`, for which the B-score was -5.14 (active).
The result for `Cn1ccnc1-c1nnn(-c2ccc(F)cc2)n1` reads -0.241; that for `Cc1ccc(C(=O)NCCNS(=O)(=O)c2ccccc2)cc1`, 0.965; that for `COc1cc(NS(=O)(=O)c2ccc(N=Cc3c(C)[nH]n(-c4ccccc4)c3=O)cc2)nc(OC)n1`, 1.56.
The result for `Cc1cc(C)cc(N(CC(=O)N2CC=C(c3ccccc3)CC2)S(=O)(=O)c2c(C)noc2C)c1` reads -4.03 (active).
The result for `CC(NC(=O)c1cc(-c2ccccc2)on1)c1ccccc1` (centres undefined) reads 0.962; that for `C#CCNC(=O)C1=C[C@@H](c2ccccc2)[C@H](CCCO)[C@@H](OCC)O1`, 1.09; that for `COCc1cc(C)nc2sc(C(=O)NC3CCCCC3)c(N)c12`, -0.0172.
As to `COc1ccc(C(=O)Nc2ccccc2C(=O)N/N=C/c2ccc(O)c(OC)c2)cc1`, the B-score is 0.134.
The result for `CCC(=O)OCc1c(C(F)(F)F)nn(C)c1Oc1cccc(C(F)(F)F)c1` reads -5.08 (active); that for `CS(=O)(=O)N(CC(O)Cn1c2ccccc2c2ccccc21)c1cccc2ccccc12` (centres undefined), 1.02; that for `O=C(NCC1CC1)c1onc(CSc2ccccc2)c1C(=O)NCC1CC1`, -1.14.
For `CS(=O)(=O)N1CCN(c2ccc(C(=O)NC3C4CC5CC(C4)CC3C5)cc2[N+](=O)[O-])CC1` (centres undefined) the value was 0.716.
On to `CS(=O)(=O)N(CC(=O)N1CCN(c2ccc(F)cc2)CC1)C1CCCCC1`, for which the B-score is 1.32.
Take `CC1=CC(C)(C)N(C(=O)CSc2nnc(-c3ccccc3)o2)c2ccc(C)cc21`: the B-score was -4.16 (active).
The result for `O=C(CSc1nnc(-c2ccccn2)n1-c1ccccc1)Nc1ccc2c(c1)OCO2` reads 0.144.
